Calls of active or inactive are those of the source. Rule for the calls: active = hit-call score of the fitted dose curve at least 0.9, where 1 is the maximum; inactive = score below 0.9.
Key:
Conditions in all cases: mRNA level, 48 h; actives raise or lower the signal
[1] = read-out: Lipase C (LIPC), LIPC (gene 3990); test: LTEA_HepaRG_LIPC: Life Technologies and Expression Analysis (LTEA) Assay for Lipase C (LIPC) using HepaRG (AID 2283514)
In short: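 HepaRG cells, 48 h after plating, treated in duplicate for 48 h in serum-free induction medium over 8 half-log concentrations from 100 uM, 0.5% DMSO. LIPC mRNA by TaqMan qRT-PCR normalized to ACTB/GAPDH/POLR2A; bidirectional fit versus DMSO.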

[2] = read-out: Lipoprotein lipase (LPL), LPL (gene 4023); test: LTEA_HepaRG_LPL: Life Technologies and Expression Analysis (LTEA) Assay for Lipoprotein lipase (LPL) using HepaRG (AID 2283515)
In short: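 Differentiated HepaRG cells, plated 48 h, then exposed 48 h in serum-free induction medium to 8 concentrations (top 100 uM, half-log steps) in 0.5% DMSO, duplicate. LPL mRNA measured by qRT-PCR, normalized to ACTB, GAPDH and POLR2A.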

[3] = read-out: MicroRNA 122 (MIR122), gene 406906; test: LTEA_HepaRG_MIR122: Life Technologies and Expression Analysis (LTEA) Assay for MicroRNA 122 (MIR122) using HepaRG (AID 2283516); note: the transcript read is the microRNA miR-122
In short: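 HepaRG plated 48 h, switched to serum-free induction medium, then treated in duplicate for 48 h (100 uM top, half-log steps, 0.5% DMSO vehicle). RNA isolated, qRT-PCR performed, concentration-response fitted both directions relative to DMSO.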

[4] = read-out: matrix metalloproteinase-10 (MMP10), MMP10 (gene 4319); test: LTEA_HepaRG_MMP10: Life Technologies and Expression Analysis (LTEA) Assay for matrix metalloproteinase-10 (MMP10) using HepaRG (AID 2283517)
In short: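 Differentiated HepaRG cells in serum-free induction medium exposed 48 h in duplicate to 8-point half-log series up to 100 uM in 0.5% DMSO. mRNA quantified by qRT-PCR, normalised to ACTB, GAPDH, POLR2A; bidirectional fit versus DMSO.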

MYC, MYC (gene 4609) = test: LTEA_HepaRG_MYC: Life Technologies and Expression Analysis (LTEA) Assay for MYC using HepaRG (AID 2283518)
In short: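 Differentiated HepaRG cells exposed 48 h in serum-free induction medium to 8 concentrations (top 100 uM, half-log steps; 0.5% DMSO), duplicate. MYC mRNA measured by Fluidigm qRT-PCR, normalized to ACTB, GAPDH, POLR2A; bidirectional fit versus DMSO.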

[5] = read-out: matrix metalloproteinase-3 (MMP3), MMP3 (gene 4314); test: LTEA_HepaRG_MMP3: Life Technologies and Expression Analysis (LTEA) Assay for matrix metalloproteinase-3 (MMP3) using HepaRG (AID 2283519)
In short: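 HepaRG cells (~100,000/well) in serum-free induction medium were dosed in duplicate for 48 h with an 8-point half-log series from 100 uM, 0.5% DMSO. MMP3 mRNA was quantified by Fluidigm TaqMan qRT-PCR, normalized to three housekeeping genes.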

[6] = read-out: Paternally Expressed 10 (PEG10), PEG10 (gene 23089); test: LTEA_HepaRG_PEG10: Life Technologies and Expression Analysis (LTEA) Assay for Paternally Expressed 10 (PEG10) using HepaRG (AID 2283520)
In short: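 HepaRG, 48 h post-plating → serum-free induction medium → 48 h chemical exposure (duplicate, 8-pt, max 100 uM, half-log, 0.5% DMSO) → lysis in RLT → TaqMan qRT-PCR for PEG10, ACTB/GAPDH/POLR2A normalisation.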

[7] = read-out: Phosphatase and tensin (PTEN), PTEN (gene 5728); test: LTEA_HepaRG_PTEN: Life Technologies and Expression Analysis (LTEA) Assay for Phosphatase and tensin (PTEN) using HepaRG (AID 2283523)
In short: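 HepaRG cells, 48 h after plating, exposed in duplicate for 48 h in serum-free induction medium to 8 half-log concentrations up to 100 uM (0.5% DMSO). PTEN mRNA by qRT-PCR, normalized to ACTB, GAPDH, POLR2A; bidirectional fit versus DMSO.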

[8] = read-out: solute carrier (SLC22A1), SLC22A1 (gene 6580); test: LTEA_HepaRG_SLC22A1: Life Technologies and Expression Analysis (LTEA) Assay for solute carrier (SLC22A1) using HepaRG (AID 2283524)
In short: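 Differentiated human HepaRG cells in serum-free induction medium, exposed 48 h in duplicate to 8-point half-log series from 100 µM top in 0.5% DMSO. SLC22A1 mRNA by TaqMan qRT-PCR normalized to ACTB, GAPDH, POLR2A; bidirectional fit versus DMSO.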

[9] = read-out: Pyruvate Dehydrogenase Kinase 4 (PDK4), PDK4 (gene 5166); test: LTEA_HepaRG_PDK4: Life Technologies and Expression Analysis (LTEA) Assay for Pyruvate Dehydrogenase Kinase 4 (PDK4) using HepaRG (AID 2283525)
In short: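 HepaRG cells plated 48 h, then switched to serum-free induction medium and exposed in duplicate for 48 h to 8 half-log concentrations from 100 uM in 0.5% DMSO. PDK4 mRNA measured by qRT-PCR, normalized to ACTB, GAPDH and POLR2A; bidirectional fit versus DMSO.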

[10] = read-out: NAD(P)H dehydrogenase [quinone] 1 (NQO1), NQO1 (gene 1728); test: LTEA_HepaRG_NQO1: Life Technologies and Expression Analysis (LTEA) Assay for NAD(P)H dehydrogenase [quinone] 1 (NQO1) using HepaRG (AID 2283526)
In short: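 HepaRG, 48 h post-plating → serum-free induction medium → test chemical 48 h (duplicate, 100 uM top, half-log x8, 0.5% DMSO) → RNA isolation → qRT-PCR, ACTB/GAPDH/POLR2A normalization; bidirectional curve fit vs DMSO baseline.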

[11] = read-out: Nuclear factor erythroid 2-related factor 2 (Homo sapiens) (UniProt Q16236); test: LTEA_HepaRG_NFE2L2: Life Technologies and Expression Analysis (LTEA) Assay for Nuclear factor erythroid 2-related factor 2 (NFE2L2) Transcription Factor using HepaRG (AID 2283527)
In short: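 Differentiated human HepaRG cells, serum-free induction medium, exposed 48 h in duplicate to eight half-log concentrations up to 100 uM in 0.5% DMSO. NFE2L2 mRNA by Fluidigm TaqMan qRT-PCR, normalised to ACTB, GAPDH, POLR2A; bidirectional change versus DMSO.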

[12] = read-out: succinate dehydrogenase complex iron sulfur subunit B (SDHB), SDHB (gene 6390); test: LTEA_HepaRG_SDHB: Life Technologies and Expression Analysis (LTEA) Assay for succinate dehydrogenase complex iron sulfur subunit B (SDHB) using HepaRG (AID 2283528)
In short: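 SDHB transcript level read by TaqMan qRT-PCR, housekeeping-normalised (ACTB, GAPDH, POLR2A), after 48 h chemical treatment of plated HepaRG cells; eight concentrations top 100 uM, half-log steps, 0.5% DMSO, duplicates; fitted both directions against DMSO.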

[13] = read-out: Signal transducer and activator of transcription 3 (Homo sapiens) (UniProt P40763); test: LTEA_HepaRG_STAT3: Life Technologies and Expression Analysis (LTEA) Assay for Signal transducer and activator of transcription (STAT3) using HepaRG (AID 2283529)
In short: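 Differentiated HepaRG cells, serum-free induction medium, dosed 48 h in duplicate, 8 half-log concentrations from 100 uM in 0.5% DMSO. STAT3 mRNA by qRT-PCR, normalised to ACTB, GAPDH, POLR2A; bidirectional fit versus DMSO.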

[14] = read-out: solute carrier (SLCO1B1), SLCO1B1 (gene 10599); test: LTEA_HepaRG_SLCO1B1: Life Technologies and Expression Analysis (LTEA) Assay for solute carrier (SLCO1B1) using HepaRG (AID 2283530)
In short: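 Differentiated human HepaRG cells were exposed for 48 h in serum-free induction medium to eight half-log concentrations, top 100 uM, in 0.5% DMSO. SLCO1B1 mRNA was measured by qRT-PCR, normalized to ACTB, GAPDH and POLR2A, and fitted bidirectionally against DMSO.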

[15] = read-out: sulfotransferase 2A1 (SULT2A1), SULT2A1 (gene 6822); test: LTEA_HepaRG_SULT2A1: Life Technologies and Expression Analysis (LTEA) Assay for sulfotransferase 2A1 (SULT2A1) using HepaRG (AID 2283531)
In short: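 HepaRG human liver cells, 48 h exposure in serum-free induction medium to 8 half-log concentrations topping at 100 µM (0.5% DMSO), duplicate wells. SULT2A1 mRNA measured by TaqMan qRT-PCR, normalized to ACTB/GAPDH/POLR2A; bidirectional fit against DMSO.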

[16] = read-out: Transforming Growth Factor (TGFA), TGFA (gene 7039); test: LTEA_HepaRG_TGFA: Life Technologies and Expression Analysis (LTEA) Assay for Transforming Growth Factor (TGFA) using HepaRG (AID 2283532)
In short: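 Differentiated HepaRG cells exposed 48 hours in serum-free induction medium, 0.5% DMSO vehicle, 8-point half-log series from 100 uM, in duplicate. TGFA mRNA by TaqMan qRT-PCR, normalised to ACTB, GAPDH, POLR2A; bidirectional fit versus DMSO.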

[17] = read-out: Nuclear factor NF-kappa-B p105 subunit (Homo sapiens) (UniProt P19838); test: LTEA_HepaRG_NFKB1: Life Technologies and Expression Analysis (LTEA) Assay for Nuclear Factor Kappa B Subunit 1 (NFKB1) using HepaRG (AID 2283521)
In short: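 NFKB1 transcript was measured by TaqMan qRT-PCR on Fluidigm arrays, normalised to three housekeeping genes and fitted in both directions against 0.5% DMSO. HepaRG cells were dosed in duplicate for 48 h in serum-free induction medium, eight half-log steps from 100 uM.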

[18] = read-out: Protein phosphatase 2A (PPP2R4), PTPA (gene 5524); test: LTEA_HepaRG_PPP2R4: Life Technologies and Expression Analysis (LTEA) Assay for Protein phosphatase 2A (PPP2R4) using HepaRG (AID 2283522)
In short: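 Readout is PPP2R4 transcript level by microfluidic qRT-PCR after 48 h chemical treatment of human HepaRG liver cells. Concentrations spanned 100 uM downward in half-log steps; gain or loss of signal was fitted relative to DMSO.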

Measured: AC50

Sequence of Nuclear factor erythroid 2-related factor 2 (Homo sapiens) (Q16236 whole entry, looked up): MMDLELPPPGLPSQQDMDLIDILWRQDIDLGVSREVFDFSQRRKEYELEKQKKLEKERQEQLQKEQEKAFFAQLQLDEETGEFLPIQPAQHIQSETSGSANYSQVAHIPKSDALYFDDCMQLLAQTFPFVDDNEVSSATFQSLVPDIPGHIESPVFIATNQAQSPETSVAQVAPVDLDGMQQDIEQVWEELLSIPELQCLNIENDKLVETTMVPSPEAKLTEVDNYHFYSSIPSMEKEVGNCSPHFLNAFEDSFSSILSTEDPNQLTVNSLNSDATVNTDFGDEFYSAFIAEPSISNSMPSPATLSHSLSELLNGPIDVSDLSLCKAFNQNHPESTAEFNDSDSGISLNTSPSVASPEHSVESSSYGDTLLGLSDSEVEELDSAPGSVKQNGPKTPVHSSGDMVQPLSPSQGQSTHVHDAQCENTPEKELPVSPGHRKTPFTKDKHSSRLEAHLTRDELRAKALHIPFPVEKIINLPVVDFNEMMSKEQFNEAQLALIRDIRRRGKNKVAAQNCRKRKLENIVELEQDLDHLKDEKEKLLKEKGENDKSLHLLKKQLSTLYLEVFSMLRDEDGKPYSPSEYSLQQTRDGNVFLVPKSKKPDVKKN
Sequence of Signal transducer and activator of transcription 3 (Homo sapiens) (P40763 whole entry, looked up): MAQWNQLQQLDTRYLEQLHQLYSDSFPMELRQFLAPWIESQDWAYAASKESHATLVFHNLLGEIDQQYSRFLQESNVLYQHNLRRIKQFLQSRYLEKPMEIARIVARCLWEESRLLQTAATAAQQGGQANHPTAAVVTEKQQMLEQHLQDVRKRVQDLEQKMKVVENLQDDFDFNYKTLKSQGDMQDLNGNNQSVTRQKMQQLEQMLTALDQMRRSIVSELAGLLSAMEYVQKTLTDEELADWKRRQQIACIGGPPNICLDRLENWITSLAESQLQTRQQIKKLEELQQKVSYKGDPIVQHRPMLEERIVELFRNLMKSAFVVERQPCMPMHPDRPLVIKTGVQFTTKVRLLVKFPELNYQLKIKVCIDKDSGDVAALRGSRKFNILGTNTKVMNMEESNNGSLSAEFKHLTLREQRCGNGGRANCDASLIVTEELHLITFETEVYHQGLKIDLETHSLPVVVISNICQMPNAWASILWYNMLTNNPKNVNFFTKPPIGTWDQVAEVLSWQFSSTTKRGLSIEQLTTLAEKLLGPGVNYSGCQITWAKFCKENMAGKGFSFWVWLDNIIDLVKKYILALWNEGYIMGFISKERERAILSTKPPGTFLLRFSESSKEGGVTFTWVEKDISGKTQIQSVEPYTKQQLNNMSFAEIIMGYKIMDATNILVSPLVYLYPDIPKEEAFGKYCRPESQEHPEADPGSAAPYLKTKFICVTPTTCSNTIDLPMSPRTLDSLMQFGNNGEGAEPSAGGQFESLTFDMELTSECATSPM
Sequence of Nuclear factor NF-kappa-B p105 subunit (Homo sapiens) (P19838 whole entry, looked up): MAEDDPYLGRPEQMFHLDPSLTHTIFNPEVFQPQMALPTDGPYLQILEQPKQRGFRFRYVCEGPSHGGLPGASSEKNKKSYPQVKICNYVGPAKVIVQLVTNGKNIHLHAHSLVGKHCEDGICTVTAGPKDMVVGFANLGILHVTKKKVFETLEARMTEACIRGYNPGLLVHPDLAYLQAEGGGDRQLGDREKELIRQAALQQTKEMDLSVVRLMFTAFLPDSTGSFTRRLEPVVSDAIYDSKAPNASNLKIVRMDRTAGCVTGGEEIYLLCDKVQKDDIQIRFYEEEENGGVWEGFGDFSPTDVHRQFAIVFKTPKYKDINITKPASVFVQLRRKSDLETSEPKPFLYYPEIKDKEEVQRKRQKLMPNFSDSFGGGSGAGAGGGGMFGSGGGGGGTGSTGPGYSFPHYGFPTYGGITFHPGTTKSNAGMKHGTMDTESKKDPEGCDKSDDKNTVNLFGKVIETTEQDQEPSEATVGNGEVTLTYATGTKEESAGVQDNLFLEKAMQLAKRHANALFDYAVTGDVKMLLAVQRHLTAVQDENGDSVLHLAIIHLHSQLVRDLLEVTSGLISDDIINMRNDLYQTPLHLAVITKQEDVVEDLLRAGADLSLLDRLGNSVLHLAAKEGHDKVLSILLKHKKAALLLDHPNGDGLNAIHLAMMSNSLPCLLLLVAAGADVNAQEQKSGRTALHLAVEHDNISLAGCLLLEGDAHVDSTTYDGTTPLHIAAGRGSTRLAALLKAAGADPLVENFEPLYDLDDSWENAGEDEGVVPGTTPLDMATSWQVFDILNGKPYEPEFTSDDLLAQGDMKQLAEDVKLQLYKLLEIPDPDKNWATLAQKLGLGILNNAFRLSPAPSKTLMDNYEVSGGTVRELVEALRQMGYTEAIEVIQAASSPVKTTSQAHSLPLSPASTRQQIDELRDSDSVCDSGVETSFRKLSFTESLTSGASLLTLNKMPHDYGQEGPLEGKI

Cc1oc2c(NC(=O)c3c(Cl)cccc3Cl)cccc2c1C(C)(C)O
active: [1] 37.6 µM | [2] 14 µM | [3] 38.6 µM | [4] 70.8 µM | MYC, MYC (gene 4609) 50 µM | [6] 3.27 µM | [8] 50 µM | [9] 14.9 µM | [11] 79 µM | [14] 54 µM | [15] 68.1 µM
inactive: [5] | [7] | [10] | [12] | [13] | [16]

Clc1ccccc1C(c1ccccc1)(c1ccccc1)n1ccnc1
inactive: [5] | [6] | [10] | [13]
active: [1] 93.1 µM | [2] 89.8 µM | [3] 17.3 µM | [4] 25.2 µM | MYC, MYC (gene 4609) 20.5 µM | [7] 87.2 µM | [8] 23.1 µM | [9] 28.3 µM | [11] 14.5 µM | [12] 90.5 µM | [14] 23.7 µM | [15] 23.3 µM | [16] 23.2 µM

CCN(Cc1cccnc1)C(=O)c1cccc(Cl)c1[C@]1(C)C(=O)N(Cc2ccc(OC)cc2OC)c2ccc(Cl)cc21
inactive: [5] | [7] | [10] | [12] | [13]
active: [1] 19.9 µM | [2] 10.4 µM | [3] 18.1 µM | [4] 17.7 µM | MYC, MYC (gene 4609) 25.3 µM | [6] 10.2 µM | [17] 26.5 µM | [18] 10.8 µM | [8] 21.7 µM | [9] 22.3 µM | [11] 16 µM | [14] 22.2 µM | [15] 25.3 µM | [16] 13.6 µM

CC(O)CC(C)(C)O (configuration not stated)
inactive: all assays above

Source: PubChem BioAssay (EPA / NIEHS)
